# Measured values taken from the supplement of paper PMC3334620.
# In all, about 33,000 sequences were measured (“E-score (-0.5 to 0.5)”: median about -0.053, highest 2% from about 0.37 on). The list comes from a sample in which the highest values are over-represented; it also holds similar and randomly drawn sequences.
# Target: Hap1 (UniProt P0CE41)
# Experiment: PBM E-score (8-mer binding enrichment) (E-score (-0.5 to 0.5)); higher = stronger / more preferred TF binding
# Details: protein concentration: 200 nM; construct: GST-DNA-binding domain
# Procedure, shortened: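 Full-length yeast transcription factors or their DNA-binding domains, GST-tagged and expressed with PURExpress, were applied at about 100-200 nM to universal all-10-mer Agilent arrays. These arrays had been made double-stranded by primer extension on fresh or once-stripped slides. Detection used fluorescent anti-GST, normalisation used masliner, and E-scores for ungapped eight-base words pooled with reverse complements came from the Universal PBM Analysis Suite.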
# Chain of UniProt P0CE41 (P0CE41 whole entry): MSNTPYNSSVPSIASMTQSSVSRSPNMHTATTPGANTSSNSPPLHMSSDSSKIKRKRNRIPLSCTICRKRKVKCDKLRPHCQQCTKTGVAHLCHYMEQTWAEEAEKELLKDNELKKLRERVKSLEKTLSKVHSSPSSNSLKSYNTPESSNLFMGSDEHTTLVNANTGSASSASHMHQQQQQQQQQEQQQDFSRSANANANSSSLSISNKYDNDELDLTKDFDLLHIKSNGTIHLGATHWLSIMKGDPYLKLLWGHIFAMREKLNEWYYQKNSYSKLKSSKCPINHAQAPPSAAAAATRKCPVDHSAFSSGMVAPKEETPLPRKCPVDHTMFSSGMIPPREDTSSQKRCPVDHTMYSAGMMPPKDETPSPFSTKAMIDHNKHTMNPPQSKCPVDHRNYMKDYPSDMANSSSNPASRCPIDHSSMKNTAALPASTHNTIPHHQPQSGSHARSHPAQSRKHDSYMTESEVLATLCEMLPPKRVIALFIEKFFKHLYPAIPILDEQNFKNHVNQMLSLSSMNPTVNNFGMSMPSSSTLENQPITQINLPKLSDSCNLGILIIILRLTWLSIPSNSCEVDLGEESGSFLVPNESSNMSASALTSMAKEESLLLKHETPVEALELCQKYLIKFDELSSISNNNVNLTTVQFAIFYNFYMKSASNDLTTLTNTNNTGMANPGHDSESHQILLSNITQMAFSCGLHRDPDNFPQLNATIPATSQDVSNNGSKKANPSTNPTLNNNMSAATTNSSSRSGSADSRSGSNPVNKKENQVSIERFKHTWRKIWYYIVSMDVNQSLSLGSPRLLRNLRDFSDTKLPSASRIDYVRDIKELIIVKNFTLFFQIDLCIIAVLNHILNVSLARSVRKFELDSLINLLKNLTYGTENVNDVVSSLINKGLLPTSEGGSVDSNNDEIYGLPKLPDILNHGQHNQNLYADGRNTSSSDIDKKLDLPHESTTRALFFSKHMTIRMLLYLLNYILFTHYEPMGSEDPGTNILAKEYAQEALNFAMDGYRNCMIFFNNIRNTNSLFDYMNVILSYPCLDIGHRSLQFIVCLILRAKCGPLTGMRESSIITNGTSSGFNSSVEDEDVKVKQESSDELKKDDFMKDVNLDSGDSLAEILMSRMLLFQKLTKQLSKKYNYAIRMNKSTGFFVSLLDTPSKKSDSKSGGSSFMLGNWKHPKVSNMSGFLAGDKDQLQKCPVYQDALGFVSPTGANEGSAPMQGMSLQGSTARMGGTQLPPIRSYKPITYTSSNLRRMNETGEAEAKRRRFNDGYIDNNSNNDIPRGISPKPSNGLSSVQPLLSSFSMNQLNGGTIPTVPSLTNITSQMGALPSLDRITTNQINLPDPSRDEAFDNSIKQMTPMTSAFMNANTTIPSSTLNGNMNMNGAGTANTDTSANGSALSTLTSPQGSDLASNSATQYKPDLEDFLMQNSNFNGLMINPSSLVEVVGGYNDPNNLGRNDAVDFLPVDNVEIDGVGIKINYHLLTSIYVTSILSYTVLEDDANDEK
row,Sequence,PBM E-score
1,GGGTGGAC,0.132
2,GCCAATAA,-0.0084
3,ACAAGGCA,-0.133
4,AGGACATA,-0.187
5,CACCGGCG,0.378
6,ACCATGAG,-0.129
7,CTATCGTC,-0.0802
8,AGCCCCGG,0.373
9,GGGGTTAC,0.218
10,AGTTGAGC,-0.188
11,ATGTGCCA,-0.302
12,TCCCGGAA,0.397
13,ATCGGATG,0.346
14,ACGAGATC,-0.15
15,CATTAGCA,-0.142
16,GGCCGAAA,0.405
17,GCGGCAAA,0.202
18,CCGGTAAG,0.391
19,GGATATAA,0.382
20,CCCGGCTA,0.344
21,GCAAGCCA,-0.171
22,CCCGGGCC,0.387
23,CGGTGTTC,0.235
24,AGCAACTA,-0.0755
25,AAGCCGTC,0.27

row,Sequence,PBM E-score
1,AGTCAAAG,-0.13
2,GTCCTACA,0.145
3,CCGTTGCC,0.299
4,ACGGCCCA,0.141
5,ACAGACCT,-0.0718
6,CGATCGGC,0.312
7,GGCCGAAC,0.37
8,GAAAGAGC,-0.138
9,CCCTCCAC,-0.233
10,CGGGGCCC,0.258
11,TCACGCGA,-0.0375
12,AATCGGCT,0.314
13,GCCTTAAC,-0.0709
14,CGATATCA,0.234
15,GAGCGCAA,-0.175
16,ACGGAGAT,0.445
17,GACGGGCC,0.142
18,CCAGCACG,-0.13
19,TGGATAAA,-0.0137
20,ACGCCGTA,0.0761
21,CGGAGCTC,0.313
22,AGACCTGA,-0.0959
23,ATCGGGGA,0.386
24,AGTCAGAT,-0.212
25,CATCGCCC,0.128

row,Sequence,PBM E-score
1,AGACGCGG,0.0872
2,ATCGGACG,0.422
3,GGCTCGGA,0.344
4,AACCAAGT,-0.152
5,GCCCGAAC,0.298
6,CTAACCCC,0.235
7,AATGCCGT,0.334
8,ATGCGCTA,-0.0961
9,CACCGGAA,0.398
10,GCTGATTA,-0.00254
11,CGAGATAC,0.188
12,CGCGGACA,0.335
13,GGGATATA,0.21
14,ACATTCGC,0.0143
15,ATCGGGTA,0.283
16,TGATTTAA,0.0921
17,AAGTCCAA,-0.00743
18,GCAGCGGC,-0.00312
19,CTATCGGC,0.385
20,AGGGCTAA,-0.2
21,AGCCGGAA,0.371
22,GGGGAATA,0.107
23,AATCCTAC,-0.124
24,CGGGCGTA,0.395
25,AGCGGAAA,0.318

row,Sequence,PBM E-score
1,GGCTCCGA,0.221
2,ACGTACAC,-0.181
3,GCCAAGTA,-0.218
4,CATAAGAC,0.0262
5,ACCGGCCT,0.181
6,ATCGGGGG,0.349
7,CCCGGTCA,0.262
8,GGGATACC,0.196
9,ACTCCTAT,-0.141
10,CTCCTCCA,-0.216
11,CGACTGTA,-0.166
12,AAAGACAC,-0.0224
13,ACCAGACC,0.0586
14,ATCTCCCG,0.263
15,CATATGGG,0.0423
16,TAAAAGGA,-0.0643
17,ATCCGGAT,0.414
18,TCACCGGA,0.373
19,AGGCGTAT,-0.311
20,GATGGTGC,-0.29
21,CCCGGAGA,0.428
22,GACAGGGC,-0.0413
23,CCGCCTCC,0.0265
24,ATTCCGTC,0.213
25,GCGGCCGA,0.335

row,Sequence,PBM E-score
1,CGGGTTTA,0.474
2,AACCCCCG,0.262
3,AACTTTCA,-0.106
4,AAGCTCCG,0.411
5,CGGTCGTA,0.383
6,AAATCCTG,-0.118
7,AGCCGATA,0.427
8,GAACCATA,-0.0291
9,GTCCGAAC,0.426
10,GTGTCCCA,0.0086
11,TACCGGGA,0.387
12,CCTCCGAC,0.28
13,TTAGAAAA,-0.0981
14,GGTCGGAC,0.342
15,ACTGAGCG,-0.284
16,CGTGGTTA,-0.251
17,TGGGATAA,-0.0448
18,GTTCCATA,-0.0357
19,ATCCGGAC,0.439
20,ACCCCGAT,0.416
21,GTTTCGTA,0.11
22,AGCGCACC,0.149
23,GCGCCCGA,0.353
24,CCGGCAAG,0.269
25,CCAGACCA,-0.187

row,Sequence,PBM E-score
1,CGGTAATA,0.408
2,AACGTCCG,0.371
3,TGAGTTAA,-0.188
4,CCGGCCGG,0.456
5,CATCGGTC,0.278
6,GCTGCTCA,-0.241
7,CGGTGATA,0.428
8,GGCAAGGA,-0.0722
9,GGTCCGAC,0.392
10,CCGAATAC,0.365
11,CACTGGAA,-0.275
12,ATTCCGTG,0.294
13,CAGGACAA,0.0261
14,CAGAAGCC,-0.0458
15,GATCAGCC,-0.11
16,ACTTATCA,-0.148
17,CCCGGATA,0.325
18,CCGAGCGA,0.36
19,ACTCCGGG,0.39
20,GGCACGCC,-0.0738
21,AAGTCCTG,-0.0784
22,ATCCCCGC,0.371
23,GCGGAAAC,0.24
24,CTGCAGAC,-0.128
25,GACCCGGA,0.353

row,Sequence,PBM E-score
1,GGGGGATA,0.134
2,CCGGGGCA,0.312
3,CGGATAAG,0.31
4,AGAACATG,-0.0473
5,CCCCCGGA,0.305
6,GGACCCTA,-0.0296
7,AACACCGA,0.446
8,CGGAAAAC,0.346
9,CCCGATAA,0.417
10,CCCTTAAG,0.13
11,GGATCGGA,0.384
12,CGGAGATA,0.495
13,AGAACTCG,0.0147
14,CTTTCGAC,-0.0279
15,AACCGGAA,0.337
16,AAACGGGA,0.217
17,ATCGGCAC,0.315
18,GGGGCGAA,0.127
19,GCATAGAC,-0.19
20,CACCGATC,0.22
21,GATATATC,0.373
22,CCTTCGGA,0.364
23,CACCAAGC,-0.174
24,AAATGAAT,-0.213
25,GAACGCAA,-0.0397

row,Sequence,PBM E-score
1,AGTCCGAC,0.36
2,GCCGGGAC,0.185
3,AGTCCGAA,0.416
4,AAAGGCGC,-0.0167
5,CCCCGCTC,0.0426
6,ATTGCCGA,0.375
7,GCCGAAAC,0.38
8,CTAACTCC,0.403
9,AATTGCAC,-0.191
10,CGGGGGAA,0.354
11,AGTTATCG,0.382
12,CCTATAGA,-0.198
13,GTCCACTA,-0.102
14,ACGCCGGG,0.306
15,CGCCCGCA,0.189
16,CCTGTGGA,-0.336
17,TCCGAACA,0.381
18,CTGGTTTA,-0.309
19,CGAGATAA,0.164
20,CTTTAACC,-0.0789
21,CATGTCTC,0.131
22,ATTCTCCC,0.0268
23,ATAGGGAG,-0.147
24,ACACACCC,0.117
25,CGGGATTC,0.292

row,Sequence,PBM E-score
1,TGCGGTAA,0.042
2,CTTGCCGA,0.0417
3,CCCGGACG,0.388
4,AGTAGCGG,0.216
5,CGGCGGAC,0.38
6,GCCCAAGA,-0.22
7,ATCTCCAG,0.0473
8,GCTAGGGA,-0.228
9,GGCTGCTA,-0.0615
10,CCAGACGA,-0.0873
11,ACGGACTA,0.237
12,GTCCCGAC,0.243
13,ACAGTGGA,-0.0195
14,ACTCGGAC,0.385
15,CGATTTAA,0.0314
16,AGATCACG,-0.113
17,AGAAGGAG,-0.248
18,CCTTCAAG,-0.253
19,AGGAGTTC,-0.143
20,CGGAGGAA,0.375
21,CCCGAAGA,0.284
22,ACGAGCTA,-0.108
23,CAGCTATG,-0.287
24,ATACCGAT,0.288
25,GTACCTCA,-0.238

row,Sequence,PBM E-score
1,ACAACTTC,0.00956
2,CCGGGCTC,0.243
3,CCCGATTA,0.197
4,ATTCGGGC,0.308
5,AGCCGGCC,0.354
6,CGAATTAA,0.0158
7,CATTCCGG,0.322
8,AGATTTAC,-0.103
9,CCCCGATA,0.44
10,CCGCCGTC,0.151
11,AGTTCTTA,0.0534
12,CCTCCGGC,0.399
13,ACTCCGAT,0.406
14,CTGATTTC,-0.0451
15,CCATAGGA,-0.258
16,AACGCCGC,0.355
17,GTACTGTA,-0.119
18,AAATCGGC,0.303
19,AGTCCACG,0.0474
20,CCCCGACG,0.379
21,ATTCCGGA,0.432
22,AACGGGCG,0.246
23,GACCGACC,0.266
24,GTCATCAC,-0.249
25,ACTCGGAT,0.311

row,Sequence,PBM E-score
1,AATACGCG,0.0739
2,CATCCGGA,0.423
3,AACCCGAG,0.317
4,CGGATCCA,0.318
5,ACTCGGAA,0.344
6,ATGGGTGA,-0.0877
7,TACGCCTA,-0.258
8,CTACCGAA,0.0576
9,CCGATGCA,0.242
10,AGTCCGTC,0.325
11,CCGTCCTA,-0.104
12,AACAGATC,-0.0165
13,ACCCCCGA,0.371
14,AAGCAATA,-0.0998
15,TACCGAAA,0.188
16,CCGATACA,0.43
17,ATCCGATA,0.453
18,AACCCCGT,0.329
19,GGAGTTAC,0.393
20,GCCGGCCC,0.372
21,AACTCCGT,0.447
22,GTCCGGTA,0.419
23,GGGACCTA,0.116
24,TAAGAATA,-0.141
25,GTCCGAGA,0.437

row,Sequence,PBM E-score
1,CTTTCGTA,-0.158
2,TACCGGTA,0.441
3,ACACCGGA,0.395
4,CCGCCCGC,0.3
5,CCGGGACA,0.299
6,GGCCCGGA,0.409
7,AGGGAGAA,-0.0602
8,CGCCGGTC,0.295
9,GCCTTAGA,-0.04
10,ATTTTGAC,-0.0308
11,ACCATAGT,-0.0861
12,GGGTCTTA,0.0728
13,AAGTCCCT,-0.278
14,AGACTAAG,-0.103
15,ACCTGAAT,-0.104
16,TAACCCGA,0.355
17,CTAAAACC,0.291
18,CCCGGCAG,0.21
19,ACCGGTAC,0.334
20,CTCCGAGA,0.376
21,GCTCCGAA,0.367
22,GGAGTTAA,0.429
23,CCACCGGC,0.233
24,CAGCCGGC,0.331
25,ACACGCAG,-0.093

row,Sequence,PBM E-score
1,ACCGGACC,0.397
2,AATTACCG,0.374
3,ATCCGCAG,0.208
4,GTCCTAGA,-0.246
5,CCTATGCG,0.00275
6,CTTCCCGA,0.143
7,ACTCCGCT,0.21
8,AAAGAAGA,-0.0993
9,ACCAGTTA,-0.225
10,CATGGTGA,-0.0558
11,AAAGCCCT,-0.0264
12,ACCCCGGA,0.37
13,GACTCCGA,0.301
14,CAAATTGA,-0.173
15,ACGAGAGC,-0.0925
16,AATCCGTA,0.219
17,CAAGTCCC,-0.181
18,ATGCCGGA,0.4
19,TCGGCCCA,0.304
20,CAGCTTCC,0.00993
21,ACTCCCAG,-0.0473
22,ACGATATC,0.0796
23,AGTACTTC,0.153
24,AATGGGGC,-0.188
25,AATCGCGC,0.135

row,Sequence,PBM E-score
1,AATGGTCA,-0.179
2,GGGTCCGA,0.38
3,TGGCCGAA,0.261
4,ACGGAAAC,0.287
5,ATCCGGCA,0.329
6,CACGATAA,0.087
7,CGGCCAAG,0.195
8,AACAAGGG,-0.0715
9,GCGGACGC,0.0721
10,GAGGGGAA,0.148
11,AACTGAAT,-0.215
12,ATGGACGA,0.0824
13,CTCCCCGA,0.247
14,CCAAGGAA,-0.0481
15,CTTGGACA,-0.0486
16,ACCCGGAA,0.346
17,GACGGACC,0.285
18,GAGCGGAA,0.248
19,CTCTCGCA,-0.179
